RecA splice inh: Mtb RecA intein splicing inhibition | cell-free RecA intein splicing, fluorescence | P9WHJ3 | AID 2221 | 290,000 tested, 0.75% active | inhibition, % (no concentration beside the values); in the data active = inhibition above about 30%;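 note: 0% = vehicle wells and 100% = reference inhibitor control wells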
GDH-TPI counter: counter-screen for M. tuberculosis FBA inhibitors: GDH-TPI coupled enzymes. 360,000 tested, 1.2% active. GDH-TPI coupled enzyme counterscreen, NADH absorbance. inhibition, % at 4.8 µM; in the data active = inhibition above about 30%;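 note: 0% = DMSO wells and 100% = wells lacking the enzyme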
BJeLR viability: kills HRASV12-expressing BJeLR cells | inhibition, % (concentration not given with the values) | BJeLR (HRASV12) viability, CellTiter-Glo ATP luminescence, 48 h | 300,000 tested, 0.17% active; in the data active = inhibition above about 50%
Mtb FBA inh: Mtb fructose-bisphosphate aldolase inhibition; inhibition, % at 1 µM; P9WQA3; purified M. tuberculosis FBA, fluorescence read-out; AID 588726; 360,000 tested, 2.3% active; in the data active = inhibition above about 27%;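 note: 0% = vehicle and 100% = reference inhibitor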
PrPC surface inh: inhibitors of human cell surface prion protein PrPC; TR-FRET read-out; 370,000 tested, 0.43% active; P04156; AID 720596; inhibition, % at 13.8 µM; in the data active = inhibition above about 24%; note: 0% = median of the test wells and 100% = reference compound wells
GFP chromo cs: counter-screen: blocks GFP chromophore formation. shares compounds with RecA splice inh. cell-free GFP chromophore formation, fluorescence. EC50, µM. 2,100 tested, 83% active. AID 434968; call rule not given here
* hit, by the source's call. Hits are enriched below; roughly 4.2% of the tested compounds scored in any of these assays.

How did Cc1ccc(S(=O)(=O)NCC2CCC(C(=O)NCCCN3CCC(C)CC3)CC2)cc1 (stereo not given) do in these assays?
GDH-TPI counter: 2; Mtb FBA inh: 0; PrPC surface inh: -4

What do the screens show for `CCOc1ccc(CCNC(=O)c2cc(-c3ccccc3)c(N3CCOCC3)s2)cc1OC`?
PrPC surface inh: -13

How did O=c1cc(C23CC4CC(CC(C4)C2)C3)[nH][nH]1 do in these assays?
RecA splice inh: 91*; GDH-TPI counter: -1; BJeLR viability: -8; Mtb FBA inh: -3; PrPC surface inh: -3; GFP chromo cs: 10*

What do the screens show for `CC(C)C[C@@H]1COc2cc(N3CCCC3)ccc2S(=O)(=O)N1C`?
PrPC surface inh: 9

What do the screens show for `Cc1cc(C(=O)N/N=C/C=C/c2cccc([N+](=O)[O-])c2)n[nH]1`?
RecA splice inh: -1; GDH-TPI counter: 24; BJeLR viability: -6; Mtb FBA inh: -5; PrPC surface inh: -39

Results for O=C(C[n+]1cc(Br)cc2ccccc21)c1ccccc1 ?
RecA splice inh: 4; GDH-TPI counter: 0; BJeLR viability: -4; Mtb FBA inh: -2; PrPC surface inh: -12

Results for CCOC(=O)c1c(CSC(=N)N)n(-c2ccccc2)c2cc(Br)c(OC(C)=O)cc12 ?
RecA splice inh: 48*; GDH-TPI counter: 10; BJeLR viability: 14; Mtb FBA inh: 0; PrPC surface inh: -2; GFP chromo cs: 20*

What do the screens show for `CN1CCN(C2=C(Cl)C(=O)c3ccccc3C2=O)CC1`?
GDH-TPI counter: 13; Mtb FBA inh: -4; PrPC surface inh: -34

How did COc1ccc(-c2cc(=O)[nH][nH]2)cc1 do in these assays?
RecA splice inh: 98*; GDH-TPI counter: -3; BJeLR viability: -8; Mtb FBA inh: 1; PrPC surface inh: -4; GFP chromo cs: 1.9*

What do the screens show for `CC1=NN(c2ccccc2)C(=O)C1/C=C1\C(=O)NC(=O)N(c2ccc(C)c(C)c2)C1=O` (stereo not given)?
RecA splice inh: 41*; GDH-TPI counter: 2; BJeLR viability: -7; Mtb FBA inh: -3; PrPC surface inh: 2; GFP chromo cs: 16*

How did O=S(=O)(Nc1ccc(O)c2ccccc12)c1ccc(F)cc1 do in these assays?
RecA splice inh: 94*; GDH-TPI counter: 6; BJeLR viability: -1; Mtb FBA inh: -2; PrPC surface inh: -18; GFP chromo cs: 0.15*

How did c1ccc(Cn2ccc3ccc(-c4ccc5ccn(Cc6ccc(-c7ccccc7)cc6)c5c4)cc32)cc1 do in these assays?
PrPC surface inh: -5

Results for COC(=O)c1sc(N)c(C(=O)OC)c1Cn1ncc(Cl)c(Cl)c1=O ?
RecA splice inh: 31*; GDH-TPI counter: 9; BJeLR viability: -8; Mtb FBA inh: 3; PrPC surface inh: -6; GFP chromo cs: 1.6*

What do the screens show for `CCOc1ccccc1C1C(C#N)=C(N)Nc2onc(-c3ccccc3)c21` (stereo not given)?
RecA splice inh: 78*; GDH-TPI counter: -3; BJeLR viability: -3; Mtb FBA inh: 1; PrPC surface inh: 4; GFP chromo cs: 16*

Results for Cc1ccc(-n2c(SCC(=O)Nc3cccc4ccccc34)nnc2-c2ccccc2)cc1 ?
PrPC surface inh: 12

What do the screens show for `O=C(CCCCCNC(=O)c1ccccc1)N/N=C/c1ccc(O)cc1O`?
RecA splice inh: -5; GDH-TPI counter: 10; BJeLR viability: 6; Mtb FBA inh: 1; PrPC surface inh: -4

How did S=c1[nH]nc(-c2cc(-c3ccccc3)n[nH]2)n1/N=C/c1cccc2ccccc12 do in these assays?
PrPC surface inh: -11

What do the screens show for `O=C(Nc1ccccc1Oc1ccccc1)NC1CCCCN(Cc2cccc(Cl)c2)C1=O` (stereo not given)?
PrPC surface inh: 9

Results for Cc1cc(N/N=C/c2ccc(O)c(C)c2O)nc(-c2ccccc2O)n1 ?
RecA splice inh: 47*; GDH-TPI counter: 32*; BJeLR viability: 29; Mtb FBA inh: 6; PrPC surface inh: 16; GFP chromo cs: >38

What do the screens show for `CC(=O)Nc1ccc(S(=O)(=O)/N=C2\C(=O)c3ccccc3C([O-])=C2n2cc[n+](-c3ccccn3)c2)cc1`?
RecA splice inh: 85*; GDH-TPI counter: 4; BJeLR viability: 10; Mtb FBA inh: 3; PrPC surface inh: -35; GFP chromo cs: 6.1*

Results for N#CCC[C@H]1CC[C@]2(CCCN(S(=O)(=O)c3ccccc3)C2)O1 ?
PrPC surface inh: -7

What do the screens show for `Cc1nn(CCC(=O)NNC(=O)Nc2ccc(F)cc2)c(C)c1[N+](=O)[O-]`?
PrPC surface inh: 6

Screening data from PubChem.
